Test results published in a collection of fitness landscapes (doi:10.1126/science.1257360).
Whole data set: some 140,000 sequences, median “enrichment ratio after two sorts for PhoP signalling” near 0, cut for the highest 2% near 11. This is one part of a sample in which the highest values are shown more often than they occur.

B1: PhoQ; a variant is named by its letters at X, in order, P23837 (parent)
chain: MKKLLRLFFPLSLRVRFLLATAAVVLVLSLAYGMVALIGYSVSFDKTTFRLLRGESNLFYTLAKWENNKLHVELPENIDKQSPTMTLIYDENGQLLWAQRDVPWLMKMIQPDWLKSNGFHEIEADVNDTSLLLSGDHSIQQQLQEVREDDDDAEMTHSVAVNVYPATSRMPKLTIVVVDTIPVELKSSYMVWSWFIYVLSANLLLVIPLLWVAAWWSLRPIEALAKEVRELEEHNRELLNPATTRELTSLVRNLNRLLKSERERYDKYRTTLTDLTHSLKTPLXXLQXXLRSLRSEKMSVSDAEPVMLEQISRISQQIGYYLHRASMRGGTLLSRELHPVAPLLDNLTSALNKVYQRKGVNISLDISPEISFVGEQNDFVEVMGNVLDNACKYCLEFVEISARQTDEHLYIVVEDDGPGIPLSKREVIFDRGQRVDTLRPGQGVGLAVAREITEQYEGKIVAGESMLGGARMEVIFGRQHSAPKDE

Variants of: B1
Experiment: enrichment ratio after two sorts for PhoP signalling (ratio (wild type AVST 3.29)); higher = more functional
Details: with PhoP (E. coli)

Variant	enrichment ratio
EAPV	≤ 0.25
PSRQ	≤ 0.25
MGCC	≤ 0.25
VYFN	≤ 0.25
VGPY	≤ 0.25
LCTR	≤ 0.25
SLWT	≤ 0.25
KSWT	≤ 0.25
SPWT	≤ 0.25
LRWT	≤ 0.25
ADWT	≤ 0.25
LEWT	12.5
TDWT	25.1
TEWT	12.8
SEWT	13.2
HPWT	≤ 0.25
RLWT	≤ 0.25
LLWT	≤ 0.25
MNIK	≤ 0.25
LKPQ	≤ 0.25
MYHS	≤ 0.25
LAEQ	≤ 0.25
KQHW	≤ 0.25
LWPI	≤ 0.25
IYVA	≤ 0.25
RPSC	≤ 0.25

Variant	enrichment ratio
GEHV	≤ 0.25
YVEW	≤ 0.25
RVGM	≤ 0.25
VLSL	0.415
SLSL	10.7
GLSL	11.5
TGSL	16.8
GDSL	≤ 0.25
GLSK	≤ 0.25
NISL	0.771
WISL	≤ 0.25
GGSL	3.4
TLSL	15.8
NGSL	≤ 0.25
TISL	19.4
WCCL	≤ 0.25
HISH	≤ 0.25
VTMH	≤ 0.25
AIRA	≤ 0.25
TVSY	10.4
MVVG	≤ 0.25
YGHF	≤ 0.25
TASL	15.1
KASL	≤ 0.25
TVSL	14.4
SGSL	11.8

Variant	enrichment ratio
SPSL	≤ 0.25
NVSL	≤ 0.25
NASL	≤ 0.25
YWEI	≤ 0.25
PCWT	≤ 0.25
HICM	≤ 0.25
DTPM	≤ 0.25
SQCQ	3.73
RGCQ	≤ 0.25
GECI	7.86
GECQ	17
FGCS	≤ 0.25
NGCQ	≤ 0.25
GECS	7.23
FGCQ	13.2
STCQ	15.3
SPCQ	≤ 0.25
TGCQ	13.9
FGCI	7.38
WIRR	≤ 0.25
DKPL	≤ 0.25
LNCS	≤ 0.25
HHGV	≤ 0.25
NSRQ	≤ 0.25
LTKK	≤ 0.25
ARTW	≤ 0.25

Variant	enrichment ratio
SHKM	≤ 0.25
ACGT	4.5
HFGF	≤ 0.25
MLHA	≤ 0.25
TTCQ	18.9
GECL	5.03
MTCQ	≤ 0.25
GNCQ	12.1
GTCQ	13.4
GECA	1.47
GECV	16.3
ITCQ	≤ 0.25
GNHP	≤ 0.25
DTCQ	≤ 0.25
GICQ	10.3
YTCQ	1.7
MPVD	≤ 0.25
LRSS	≤ 0.25
QFGG	≤ 0.25
YYIN	≤ 0.25
IIQY	≤ 0.25
NRIW	≤ 0.25
HQPD	≤ 0.25
YMHI	≤ 0.25
FYKD	≤ 0.25
HRDN	≤ 0.25

Variant	enrichment ratio
QQHS	≤ 0.25
YSME	1.23
MDWD	≤ 0.25
FRMF	≤ 0.25
GGCQ	13.2
NICQ	≤ 0.25
GHCQ	≤ 0.25
LNMQ	≤ 0.25
NCQG	≤ 0.25
TALI	18.1
IALI	9.02
TALQ	15.2
NALL	5.99
YACN	≤ 0.25
KALQ	≤ 0.25
TADK	≤ 0.25
NALQ	≤ 0.25
TACN	13
KALL	≤ 0.25
NWCN	≤ 0.25
TALL	12
PICT	≤ 0.25
DTQQ	≤ 0.25
VDFR	≤ 0.25
SNNF	6.15
GFIP	≤ 0.25

Variant	enrichment ratio
GLMF	1.04
FESF	≤ 0.25
AAEK	≤ 0.25
QIFT	≤ 0.25
TALT	9.61
IALC	1.46
TALA	13.8
EALN	≤ 0.25
TALN	18.9
TAQN	≤ 0.25
KALC	≤ 0.25
TALC	20.9
TALS	10.9
MHGF	≤ 0.25
YMMK	≤ 0.25
QQSN	≤ 0.25
NNFF	≤ 0.25
VDVG	≤ 0.25
FFRS	≤ 0.25
FHDF	≤ 0.25
MQYS	6.75
QTFE	≤ 0.25
SEKM	≤ 0.25
